Measurements taken from ChEMBL document CHEMBL1961873, “Compounds: GSK PKIS; Assays: Nanosyn kinase panel” (2012).

molecular target: Casein kinase I isoform gamma-1 (Homo sapiens) (UniProt Q9HCP0); settings: at 1 µM
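Note: reported value is the mean inhibition of CK1 gamma-1 kinase activity across replicate measurements.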

Chain of Casein kinase I isoform gamma-1 (Homo sapiens) (Q9HCP0 whole entry, looked up, canonical isoform): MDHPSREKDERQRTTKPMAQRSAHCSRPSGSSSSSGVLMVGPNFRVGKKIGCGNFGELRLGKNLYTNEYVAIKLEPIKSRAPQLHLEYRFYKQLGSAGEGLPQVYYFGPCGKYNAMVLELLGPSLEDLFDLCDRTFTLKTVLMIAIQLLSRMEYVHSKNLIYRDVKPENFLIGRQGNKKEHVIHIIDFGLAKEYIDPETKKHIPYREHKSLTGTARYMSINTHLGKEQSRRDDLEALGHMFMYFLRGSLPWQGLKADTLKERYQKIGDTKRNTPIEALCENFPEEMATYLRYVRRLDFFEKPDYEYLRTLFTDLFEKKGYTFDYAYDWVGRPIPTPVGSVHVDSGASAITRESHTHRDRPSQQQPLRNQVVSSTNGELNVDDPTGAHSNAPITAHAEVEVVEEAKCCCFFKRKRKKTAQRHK

Row | Compound | inhibition [%]
1 | COc1ccc2ncn(-c3cc(O[C@H](C)c4ccccc4Cl)c(C(N)=O)s3)c2c1 | -0.54
2 | COc1cc(N2CCN(C(C)C)CC2)ccc1Nc1nc(Nc2ccc(F)cc2C(=O)NC[C@@H](O)CO)c2cc[nH]c2n1 | 17.9
3 | NS(=O)(=O)c1ccc(N/N=C2\C(=O)Nc3ccc(-c4cnco4)cc32)cc1 | -1.7
4 | CN1CCN(CCCNc2nc3ccc(Oc4ccc(NC(=O)Nc5cc(C(F)(F)F)ccc5F)cc4)cc3[nH]2)CC1 | -3.19
5 | Fc1ccc(-c2ncn(C3CCNCC3)c2-c2ccnc(Oc3ccc(Oc4ccccc4)cc3)n2)cc1 | 20.6
6 | COc1cc(Nc2ncc3c(C)nc(-c4cccc(Oc5ccccc5)c4)n3n2)cc(OC)c1OC | 3.71
7 | CCc1ccc(Oc2nccc(-c3c(-c4ccc(F)cc4)ncn3C3CCNCC3)n2)cc1 | 14.8
8 | Cc1ccc(C(=O)NC(C)C)cc1-c1ccc(C(=O)NCC2CC2)cc1 | -2.32
9 | COc1cccc(-n2cnc3c(N/N=C/c4ccncc4)ncnc32)c1 | -4.26
10 | Fc1ccc(-c2ncn(C3CCNCC3)c2-c2ccnc(Oc3ccc4c(c3)OCO4)n2)cc1 | 13.1
11 | O=C(NCC1CC1)c1ccc(-c2cccc(C(=O)NC3CC3)c2)cc1 | 3.84
12 | C#Cc1cccc(Nc2ncnc3ccc(OCCCCNCCS(C)(=O)=O)cc23)c1 | 1.77
13 | NCc1ccc(-n2c(-c3nonc3N)nc3cnccc32)cc1 | 8.48
14 | O=C(Nc1n[nH]c2cc(-c3ccccc3)ccc12)C1CC1 | 5.75
15 | CCS(=O)(=O)c1ccc(OC)c(Nc2ncc(-c3cccc(-c4ccccc4F)c3)o2)c1 | 0.08
